An excerpt weighted towards active compounds, which were near 0.95% of everything screened.
A488 fluor – compound autofluorescence in A488 spectral region | max dye equivalency, M | 59,000 compounds, 0.1% hits | compound autofluorescence, A488 spectral region, dye equivalency; Compound Type: qHTS ECL - MLSMR
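Intrinsic compound fluorescence is measured in 100 mM Tris buffer at pH 8.0 following 15 min incubation at room temperature. Intensities at 480 nm excitation/540 nm emission are calibrated to an on-plate A488 concentration series, giving dye-equivalent concentrations.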
Fluorescein fluor – compound fluoresces in the fluorescein spectral region; Compound autofluorescence, 480/540 nm, fluorescein-equivalent; stronger effect = higher value; max fluorescein-equivalent concentration, M; 59,000 compounds, 0.91% hits; in the data active means max fluorescein-equivalent concentration above about 10 nM; inconclusive means between about 1.1 nM and that limit
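Normalized response (dye-equivalent concentration) derives from comparing each well's 540 nm emission, under 480 nm excitation, with plate-resident fluorescein standards. Compounds were held in 100 mM Tris, pH 8.0, for 15 min at room temperature.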
A647 fluor – compound autofluorescence in A647 spectral region; 59,000 tested, under 10 active; max dye-equivalent concentration, M; Compound fluorescence, A647 channel (570/671 nm), Tris buffer;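 further: values scaled relative to a standard on each plate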
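Compounds pinned into 100 mM Tris pH 8.0, 15 min at room temperature, then read with 570 nm excitation/671 nm emission filters. Fluorescence normalized to an on-plate six-point Alexa 647 standard curve, giving dye-equivalent concentration per compound concentration.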
Resorufin autofl – compounds fluorescent in resorufin spectral region. Compound fluorescence, resorufin region 547/598 nm, buffer; stronger effect = higher value. max dye-equivalent concentration, M. 59,000 compounds, 0.04% hits
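Compounds in 100 mM Tris buffer, pH 8.0, incubated 15 min at room temperature, then read with 547 nm excitation and 598 nm emission filters. Fluorescence was converted to dye-equivalent concentration using an on-plate six-point resorufin standard curve.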
TexasRed autofl – compounds fluorescent in Texas Red spectral region | Compound fluorescence, Texas Red channel, 547/618 nm; stronger effect = higher value | max dye-equivalent concentration, M | 59,000 compounds, 0.06% hits; in the data active means max dye-equivalent concentration above about 10 nM; inconclusive means between about 1.1 nM and that limit
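Dye-equivalent concentrations come from scaling compound signal (ex 547, em 618 nm) to six Texas Red standard concentrations run on every plate, after 15 min room-temperature incubation in pH 8.0 Tris (100 mM).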
Rhodamine autofl – compound fluoresces in the rhodamine spectral region. Rhodamine-region fluorescence, 547/598 nm, Tris buffer; stronger effect = higher value. max dye-equivalent concentration, M. 59,000 compounds, 0.05% hits. AID 594; in the data active means max dye-equivalent concentration above about 11 nM; inconclusive means between about 1.1 nM and that limit
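Compounds in 100 mM Tris buffer, pH 8.0, were incubated 15 min at room temperature, then read at 547 nm excitation and 598 nm emission. Fluorescence was normalized against a per-plate six-point rhodamine standard curve as dye-equivalent concentration.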
The depositor's hits bear a star; i = inactive; u = inconclusive; ! = a repeat was not active. Unless noted, how the calls were made is not given here.

SMILES	A488 fluor	Fluorescein fluor	A647 fluor	Resorufin autofl	TexasRed autofl	Rhodamine autofl
CC(C)OC(=O)c1c(N)n(Cc2ccco2)c2nc3ccccc3nc12	u	3.6e-08M*	3.5e-08	i	i	i
CN1C[C@H](CO)C=C2c3cccc4[nH]cc(c34)C[C@@H]21	i	2.7e-08M*	2.9e-09	i	i	i
N[C@@H](Cc1cc(Br)c(O)c(Br)c1)C(=O)O	i	i	1e-09	i	i	i
O=c1cccc2n1C[C@@H]1C[C@H]2CN2CCCC[C@H]12	i	i	1e-09	i	i	i
CC(C)C[C@H]1C(=O)N2CCC[C@@H]2[C@@]2(O)O[C@](NC(=O)[C@@H]3C=C4c5cccc6[nH]cc(c56)C[C@@H]4N(C)C3)(C(C)C)C(=O)N12	u	4.9e-08M*	1e-09	i	i	i
Cn1c(=O)c2nncnc2n(C)c1=O	i	1.1e-08M*	6.9e-09	i	i	i
CC(C)[C@@]1(NC(=O)[C@@H]2C[C@H]3c4cccc5[nH]cc(c45)C[C@@H]3N(C)C2)O[C@]2(O)[C@H]3CCCN3C(=O)[C@H](Cc3ccccc3)N2C1=O	i	i	5.8e-09	i	u	i

Source: PubChem BioAssay
